# High-throughput results: PubChem BioAssay, National Center for Advancing Translational Sciences (NCATS)
# S-ASM inh: inhibitors of human secretory acid sphingomyelinase | Potency, µM (titrated, usually from 57.5 µM), inactives show top-dose activity change, negative = inhibition, actives largely listed as inhibitors | 340,000 compounds, 0.006% hits | placental ASM, HMU-PC fluorogenic substrate, 60 min; further: potency means the concentration at half of the fitted maximal effect
# Target sequence (P17405 47-631 limits assumed): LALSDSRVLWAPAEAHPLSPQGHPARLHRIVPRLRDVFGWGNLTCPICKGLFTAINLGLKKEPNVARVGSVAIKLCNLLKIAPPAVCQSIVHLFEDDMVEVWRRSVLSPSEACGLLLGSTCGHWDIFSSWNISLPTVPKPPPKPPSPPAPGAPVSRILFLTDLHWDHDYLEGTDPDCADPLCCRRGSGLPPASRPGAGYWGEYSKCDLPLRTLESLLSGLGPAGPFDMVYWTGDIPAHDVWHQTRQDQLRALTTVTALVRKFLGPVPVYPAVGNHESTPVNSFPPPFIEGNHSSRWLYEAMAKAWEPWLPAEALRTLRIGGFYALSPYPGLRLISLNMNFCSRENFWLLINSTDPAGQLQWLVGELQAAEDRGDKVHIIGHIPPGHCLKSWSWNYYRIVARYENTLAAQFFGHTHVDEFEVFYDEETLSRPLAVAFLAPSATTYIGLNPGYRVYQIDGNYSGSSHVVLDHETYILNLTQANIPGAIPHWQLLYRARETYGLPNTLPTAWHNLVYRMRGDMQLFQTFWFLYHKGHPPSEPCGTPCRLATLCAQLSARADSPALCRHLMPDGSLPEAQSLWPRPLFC
#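 Human placenta-derived ASM preincubated with compound 10 min at room temperature, then reacted with 9 uM (final) fluorogenic HMU-PC substrate for 60 min at 37 C. Stop solution raises pH to 10; fluorescence read at Ex 386/Em 447 nm.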
# DT40 TDP1 no CPT: qHTS for Inhibitors of human tyrosyl-DNA phosphodiesterase 1 (TDP1): qHTS in cells in absence of CPT; DT40 Tdp1-/- hTDP1 cells, no CPT, ATP luminescence, 48 h; Potency, µM (doses to about 46.2 µM), for inactives: top-dose activity change, negative = growth inhibition, usual class: inhibitors; 420,000 compounds, 15% hits; further: potency means the concentration at half of the fitted maximal effect; on the % scale 0 is the no-effect control and ±100 the full control effect; nearly all actives have a fitted effect of over 55% in size
#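 Cells were dispensed at 400 per well, compounds added by pin tool, plates incubated ≥48 hr at 37 °C, then CellTiter-Glo added for 30 min at room temperature before luminescence reading. Line: DT40 Tdp1-/- complemented with hTDP1; camptothecin omitted.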
# IL-1B inflam inh: inhibitors of inflammasome signaling (IL-1 beta secretion); 360,000 compounds, 4.7% hits; AID 743279; activity change, % at 57.5 µM; THP-1 LPS/ATP IL-1B secretion, AlphaLISA, 16 h; active compounds read low; in the data active means activity change below about -50%; inconclusive means mostly about -30% to -49%; further: on the % scale 0 is the no-effect control and ±100 the full control effect
#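 THP-1 cells pretreated 1 hr with compounds (up to 57.5 uM final), then stimulated with LPS (250 ng/mL final) plus ATP (1.25 mM final); secreted IL-1B measured by AlphaLISA after 16 hr, decreased signal indicating inhibition.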
# TGFb inhibitor: inhibitors of TGF-b signaling | HepG2 CAGA-GFP TGF-b/SMAD3 reporter, GFP fluorescence, 18 h; TGF-beta stimulated, 500 pg/mL final | Potency, µM (doses to about 46.1 µM), for inactives: at the highest dose activity, negative = inhibition, hits mostly inhibitors | 410,000 compounds, 1.2% hits | AID 588855; further: potency means the concentration at half of the fitted maximal effect; on the % scale 0 is the no-effect control and ±100 the full control effect; nearly all actives have a fitted effect of over 65% in size
#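 Smad-responsive CAGA-GFP expression was quantified in HEPG2 cells exposed to compounds and 500 pg/mL final TGF-beta for 18 h at 37 degrees C; unstimulated wells defined full inhibition.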
# HepG2 tox: HepG2 cytotoxicity, counter-screen for TGF-b inhibitors | 410,000 compounds, 0.76% hits | Potency, µM (highest dose often 46.1 µM), for the others: top-dose activity change, negative = cytotoxicity, actives largely listed as cytotoxic | HepG2 CAGA-GFP viability, ATP luminescence, 18 h; further: potency means the concentration at half of the fitted maximal effect
#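 HepG2 CAGA-GFP cells (1000/well, DMEM with 1% FBS) received compound, then TGF-beta at 500 pg/mL final, and were incubated 18 hours at 37 degrees C. Viability was read by CellTiter-Glo luminescence. Media-only wells were set as complete cell-killing and DMSO as no toxicity.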
# TDP1 cell CPT: growth inhibition of DT40 Tdp1-/-;hTDP1 cells with camptothecin (screen for TDP1 inhibitors). chicken DT40 Tdp1-/-;hTDP1 cells + 20 nM CPT, ATP luminescence, 48 h. Potency, µM (highest dose often 46.2 µM), without a hit: top-dose activity change, negative = growth inhibition, actives largely listed as inhibitors. 420,000 compounds, 12% hits; further: potency means the concentration at half of the fitted maximal effect; on the % scale 0 is the no-effect control and ±100 the full control effect; nearly all actives have a fitted effect of over 55% in size
#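 Chicken DT40 Tdp1-/- cells complemented with human TDP1, 400 cells/well, exposed to compounds plus 20 nM camptothecin for at least 48 h at 37 C; viability read as ATP content by CellTiter-Glo luminescence.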
# Active calls of the source: *; i = inactive; ? = inconclusive; / = no result shown; ! = not confirmed by another sample. This is a sample that favours compounds with a hit; in the whole collection about 19% have one here. Unless noted, the call rests on the fitted dose curve; in most records, active means well fitted curve in the direction sought with a large enough effect; inconclusive means small, poorly fitted or top-dose-only effect, or another doubt; inactive means no such curve, though single readings can be large; an effect the other way counts as inactive or inconclusive.
SMILES,S-ASM inh,DT40 TDP1 no CPT,IL-1B inflam inh,TGFb inhibitor,HepG2 tox,TDP1 cell CPT
CCc1ccc(N2CN(CCc3ccccc3)CNC2=S)cc1,-2%,29µM*,18,?,-58%,?
CCSc1ncc(Cl)c(C(=O)N(Cc2ccccc2)Cc2ccco2)n1,/,16µM*,/,/,-36%,?
CC1=NN(C(=O)CSCc2ccccc2)C(O)(c2ccc(Cl)cc2)C1 (stereo not given),-4%,?,-1,?,-34%,-28%
Cc1cccc(C)c1C(OCCN(C)C)C1CCCCC1 (stereo not given),3%,?,-8,6%,-21%,18µM*
COCC(=O)N1CCC2(CC1)CN(Cc1cc(C(F)(F)F)cc(C(F)(F)F)c1)C2,/,-6%,/,/,/,-2%
CCc1cccc(CC)c1NC(=O)CSc1nc2ccc(N3C(=O)C4C(C3=O)[C@H]3C=C[C@@H]4C3)cc2s1 (stereo not given in full),-2%,8.2µM*,-6,-1%,-18%,?
O=C1C(Cc2ccccc2)Nc2ncnc(N3CCCCC3)c2N1Cc1ccc(Br)cc1 (stereo not given),-8%,?,?,?,3.2µM*!,?
CCOC(=O)C1=C(c2ccccc2)N=c2s/c(=C\c3cccc(O)c3)c(=O)n2C1c1cccs1 (stereo not given),-22%,26µM*,-75*,?,14µM*,?
c1ccc(-c2cccc(N3CCCC4(CCNCC4)C3)c2)cc1,/,21µM*,/,/,/,12µM*
O=C(NCc1cccnc1)c1ccc2c(c1)C(=O)N(Cc1ccccc1)C2=O,3%,-11%,-13,-2%,-3%,-2%
CCCC[C@@H]1C[C@H]1[C@@H](NC(=O)c1cccs1)c1ccc(Cl)cc1,-7%,15µM*,-19,?,-33%,29µM*
Cc1cc(OC(C)C(=O)N(Cc2cccs2)C2CCS(=O)(=O)C2)ccc1Cl (stereo not given),-1%,?,-19,-12%,-4%,?
Cc1[nH]c2ccccc2c1C(c1ccccn1)N1CCCC1 (stereo not given),-4%,16µM*,-25,-23%,-17%,?
NCCCC(=O)N1c2ccccc2Sc2ccc(Cl)cc21,-2%,23µM*,?,-8%,-20%,?
Cc1cc(C)c(S(=O)(=O)N2CCCCC2CCNC(=O)C(=O)NCCN2CCOCC2)c(C)c1 (stereo not given),3%,?,-10,-3%,6%,?
O=C(COC(=O)[C@@H]1CCCN1S(=O)(=O)c1ccccc1F)NCc1ccc2c(c1)OCO2,-3%,-6%,10,11%,3%,-19%
O=c1cnc2cnc(Oc3cccc(Cl)c3)nc2n1C1CC1,/,-26%,/,/,/,-8%
C[C@H]1CN(Cc2ccccc2)C(=O)[C@@H]1CC(=O)Nc1ccccc1,/,-24%,-12,1%,12%,-28%
Cc1c(C(=O)N/N=C/c2c(O)ccc3ccccc23)nnn1-c1nonc1N,2%,3.7µM*,139,-18%,-27%,5.8µM*
Cc1cc(C)cc(-n2ccnc2SCC(=O)Nc2cccc3ccccc23)c1,/,18µM*,/,?,-22%,21µM*
CCC(=O)Nc1ccc(N2CCOCC2)c(S(=O)(=O)Nc2ccc(Cl)cc2)c1,-4%,-24%,1,6%,-12%,?
COc1ccc(/C=C2\C(=O)OCc3cc(OC)c(OC)cc32)cc1OC,-7%,-35%,-51*,-3%,-7%,?
COc1ccc(NC(=O)N(Cc2nnc3n2CCCCC3)c2ccc(OC)c(Cl)c2)cc1,/,-2%,/,9%,-4%,1%
O=C(O)CSc1nc2ccccc2c(=O)[nH]1,3%,0%,-5,11%,5%,-1%
Cc1ccc(OCCSc2nc3ccccc3n2CCC(=O)O)cc1C,/,?,/,?,-6%,?
SMILES,S-ASM inh,DT40 TDP1 no CPT,IL-1B inflam inh,TGFb inhibitor,HepG2 tox,TDP1 cell CPT
Cc1csc2nc(COC(=O)c3ccc(NC(=O)c4ccccc4Br)cc3)cc(=O)n12,/,18µM*,/,-29%,-17%,21µM*
CCCCNC(=O)CCn1c(=O)c2cccn2c2ccc(F)cc21,-1%,?,-4,0%,6%,?
COc1ccccc1CNC(=O)Cn1c(-c2cccs2)cc2cc(F)ccc21,/,?,/,15%,2%,?
CC(C)=CCCC(C)CN1CCC(N2CCC(C(=O)N3CCCC3)CC2)CC1 (stereo not given),-2%,16µM*,0,-10%,-31%,?
Clc1cccc(C2=NC(c3cccs3)=Nc3ccc(Br)cc3N2)c1,/,15µM*,/,-1%,-24%,16µM*
COc1cc(C(=O)NCCNC(=O)c2cnccn2)cc(OC)c1OC,27%,7%,24,?,7%,15%
CC(=O)c1ccc(-c2ccc(C(=O)NCC3CCCO3)o2)cc1 (stereo not given),46%,-28%,6,-7%,11%,2%
O=C(CCn1c(=O)c2cccn2c2ccc(F)cc21)NCCc1ccc(Cl)cc1,/,15µM*,/,-4%,4%,?
O=S(=O)(c1ccccc1)N1CCC[C@@]2(CCN(Cc3ccccc3)C2)C1,/,-24%,/,/,/,5%
Cc1ccc(-n2nnc(-c3nsc(NC(=O)c4cccc(Cl)c4)n3)c2C)cc1C,/,3.7µM*,/,3%,-13%,5.8µM*
COc1ccc(CCNc2ccncn2)cc1OC,2%,-26%,22,7%,-4%,-25%
CC(=O)N1CCCc2cc(S(=O)(=O)N3CCC(C(=O)NCc4ccccc4Cl)CC3)ccc21,/,23µM*,/,-8%,-31%,?
Cc1cc2ccccc2n1CCNC(=O)c1ccc(Br)cc1,/,21µM*,/,?,-17%,?
CC(Sc1nnc2c(n1)[nH]c1ccccc12)C(=O)NC1CCCCC1 (stereo not given),-4%,21µM*,-28,-11%,-19%,23µM*
Cc1ccc(Cl)cc1-n1c(=O)cc(N2CCN(c3ccccc3)CC2)[nH]c1=O,/,?,/,-20%,0%,-28%
Cc1ccc(Cl)cc1NC(=O)CN(C)S(=O)(=O)c1ccc2c(c1)n(C)c(=O)c(=O)n2C,/,-9%,/,-9%,-32%,-11%
